Experiment [1] can be described thus: A CellTox Green Cytotoxicity Assay to monitor cytotoxicity in HepG2 cells - 16 hour (AID 1224876). Also: nearly all actives have a fitted effect of over 45% in size. Also: potency is read from the fitted curve at half-maximal effect. A digest of the protocol:
(§1)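 Cytotoxicity was tracked as dead-cell DNA fluorescence in HepG2 cells treated with test compounds at 37 C; each time-point value comes from one kinetic series spanning 0, 8, 16, 24, 32 and 40 h.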

A short description of experiment [2]: qHTS RealTime-Glo MT Cell Viability Assay in HepG2 cells - 32 hour (AID 1224877). Also: nearly all actives have a fitted effect of over 55% in size. A digest of the protocol:
(§2)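 Real-time, nonlytic viability: 600 HepG2 cells/well mixed with NanoLuc enzyme plus prosubstrate; 5 h settle, compound (DMSO) added by pintool; luminescence monitored over 40 h at 37 C.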
In general terms: qHTS replaces the single test concentration by a dilution series.

Experiment [3] in a line: A CellTox Green Cytotoxicity Assay to monitor cytotoxicity in HepG2 cells - 24 hour (AID 1224878). Also: nearly all actives have a fitted effect of over 45% in size. Also: potency is read from the fitted curve at half-maximal effect. The gist of the method: as §1
Experiment [4] can be described thus: A CellTox Green Cytotoxicity Assay to monitor cytotoxicity in HepG2 cells - 40 hour (AID 1224879). Also: nearly all actives have a fitted effect of over 40% in size. Also: potency is read from the fitted curve at half-maximal effect. A digest of the protocol:
as §1

Experiment [5] can be described thus: qHTS RealTime-Glo MT Cell Viability Assay in HEK293 cells - 0 hour (AID 1224880). Also: top concentration of the series differs between compounds; nearly all actives have a fitted effect of over 45% in size. A digest of the protocol: (§3)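 Kinetic, non-lysing viability readout. Seed HEK293 (600/well) with reagent, incubate 5 h at 37 C/5% CO2, pin 23 nL compound in DMSO, incubate at 37 C, read luminescence at 0, 8, 16, 24, 32, 40 h.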
A short description of experiment [6]: A CellTox Green Cytotoxicity Assay to monitor cytotoxicity in HEK293 cells - 32 hour (AID 1224881). Also: nearly all actives have a fitted effect of over 40% in size. The gist of the method: (§4)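 Real-time, in one plate: 600 HEK293 cells/well with dead-cell DNA dye, pinned compound after 5 h, 37 C incubation over 40 h; viable cells give no appreciable fluorescence.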
Experiment [7] can be described thus: A CellTox Green Cytotoxicity Assay to monitor cytotoxicity in HepG2 cells - 0 hour (AID 1224882). Also: nearly all actives have a fitted effect of over 35% in size. A digest of the protocol: as §1
A short description of experiment [8]: A CellTox Green Cytotoxicity Assay to monitor cytotoxicity in HepG2 cells - 32 hour (AID 1224883). Also: nearly all actives have a fitted effect of over 50% in size. Also: potency is read from the fitted curve at half-maximal effect. A digest of the protocol: as §1
A short description of experiment [9]: A CellTox Green Cytotoxicity Assay to monitor cytotoxicity in HEK293 cells - 8 hour (AID 1224884). Also: nearly all actives have a fitted effect of over 35% in size. A digest of the protocol:
as §4

Experiment [10] can be described thus: qHTS RealTime-Glo MT Cell Viability Assay in HepG2 cells - 16 hour (AID 1224885). Also: nearly all actives have a fitted effect of over 50% in size. The gist of the method:
as §2

Experiment [11] in a line: qHTS RealTime-Glo MT Cell Viability Assay in HEK293 cells - 24 hour (AID 1224886). Also: top concentration of the series differs between compounds; nearly all actives have a fitted effect of over 50% in size. The gist of the method: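 Cells + reagent dispensed (600 cells/well, HEK293) → 5 h at 37 C/5% CO2 → 23 nL compound in DMSO pinned → 40 h at 37 C → luminescence read at 0, 8, 16, 24, 32, 40 h.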
The nature of experiment [12]: qHTS RealTime-Glo MT Cell Viability Assay in HEK293 cells - 8 hour (AID 1224887). Also: top concentration of the series differs between compounds; nearly all actives have a fitted effect of over 50% in size. A digest of the protocol: as §3
Experiment [13] is described as follows: A CellTox Green Cytotoxicity Assay to monitor cytotoxicity in HEK293 cells - 16 hour (AID 1224888). Also: nearly all actives have a fitted effect of over 35% in size. The gist of the method: as §4
The nature of experiment [14]: qHTS RealTime-Glo MT Cell Viability Assay in HepG2 cells - 0 hour (AID 1224889). Also: nearly all actives have a fitted effect of over 50% in size. A digest of the protocol: as §2
Experiment [15] is described as follows: A CellTox Green Cytotoxicity Assay to monitor cytotoxicity in HepG2 cells - 8 hour (AID 1224890). Also: nearly all actives have a fitted effect of over 45% in size. The gist of the method: as §1
Experiment [16] in a line: qHTS assay to identify small molecule antagonists of the androgen receptor (AR) signaling pathway using the MDA cell line in the presence of 0.5 nM R1881 - cell viability counter screen (AID 1259242). Also: nearly all actives have a fitted effect of over 45% in size. The gist of the method:
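Cells seeded at 3,000/well and allowed 5 hr at 37C, 0% CO2 before compound transfer and R1881 (0.5 nM final) addition; 16 hr later, live-cell protease fluorescence indicated cytotoxicity.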

Experiment [17] deals with Estrogen receptor (Homo sapiens) (UniProt P03372). Description: qHTS assay to identify small molecule antagonists of the estrogen receptor alpha (ER-alpha) signaling pathway using the BG1 cell line in the presence of 0.1 nM 17-beta-estradiol (AID 1259244). Also: nearly all actives have a fitted effect of over 50% in size. A digest of the protocol:
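Luciferase signal from VM7Luc4E2 ERE-reporter cells, co-dosed with test compound and 0.1 nM final 17beta-estradiol for 22 h, read with ONE-Glo.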

Experiment [18] in a line: qHTS assay to identify small molecule antagonists of the estrogen receptor alpha (ER-alpha) signaling pathway using the BG1 cell line in the presence of 0.1 nM 17-beta-estradiol - cell viability counter screen (AID 1259241). Also: nearly all actives have a fitted effect of over 40% in size. A digest of the protocol:
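VM7Luc4E2 cells (endogenous ER-alpha, 4×ERE-luciferase), hormone-starved 5 days in charcoal-stripped FBS, were treated with compounds plus 0.1 nM 17beta-estradiol for 22 hr at 37C; viability read in same wells as CellTiter-Fluor live-cell protease fluorescence.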

The target in experiment [19] is Androgen receptor (Homo sapiens) (UniProt P10275). Put plainly: qHTS assay to identify small molecule antagonists of the androgen receptor (AR) signaling pathway using the MDA cell line in the presence of 0.5 nM R1881 (AID 1259243). Also: nearly all actives have a fitted effect of over 50% in size. A digest of the protocol: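 Luminescence from an AR/GR-responsive MMTV-luciferase construct in MDA-kb2 breast carcinoma cells, read 30 min after ONE-Glo, following 16 hr co-treatment with compounds and 0.5 nM R1881.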
Androgen receptor (Homo sapiens), sequence (P10275 whole entry, looked up): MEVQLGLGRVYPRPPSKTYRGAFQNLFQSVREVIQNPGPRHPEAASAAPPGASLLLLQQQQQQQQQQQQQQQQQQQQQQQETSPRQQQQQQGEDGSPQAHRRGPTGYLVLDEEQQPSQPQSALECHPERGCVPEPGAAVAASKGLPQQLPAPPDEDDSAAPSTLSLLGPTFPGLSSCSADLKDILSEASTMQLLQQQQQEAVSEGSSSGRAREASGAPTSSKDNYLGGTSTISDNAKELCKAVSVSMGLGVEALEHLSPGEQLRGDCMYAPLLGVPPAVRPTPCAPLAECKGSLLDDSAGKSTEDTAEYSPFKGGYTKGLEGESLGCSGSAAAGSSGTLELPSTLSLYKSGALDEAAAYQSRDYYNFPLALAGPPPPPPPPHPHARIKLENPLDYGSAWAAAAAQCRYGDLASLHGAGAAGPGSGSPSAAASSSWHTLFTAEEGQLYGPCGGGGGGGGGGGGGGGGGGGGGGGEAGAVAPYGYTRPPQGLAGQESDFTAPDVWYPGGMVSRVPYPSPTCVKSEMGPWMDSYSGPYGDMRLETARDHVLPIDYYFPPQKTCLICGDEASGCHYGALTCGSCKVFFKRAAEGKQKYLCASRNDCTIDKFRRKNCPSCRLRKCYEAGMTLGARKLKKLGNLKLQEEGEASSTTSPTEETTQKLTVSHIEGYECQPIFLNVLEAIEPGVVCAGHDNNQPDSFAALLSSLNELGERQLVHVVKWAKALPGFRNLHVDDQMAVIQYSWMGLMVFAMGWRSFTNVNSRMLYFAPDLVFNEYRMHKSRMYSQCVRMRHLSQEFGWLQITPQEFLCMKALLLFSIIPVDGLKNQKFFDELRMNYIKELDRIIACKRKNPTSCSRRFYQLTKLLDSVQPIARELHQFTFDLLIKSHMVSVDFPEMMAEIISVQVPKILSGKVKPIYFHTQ

Several values for one entry are separate records, joined by “and”; a condition that tells them apart may be missing. Identical values can stand only once. Inconclusive results are not listed. Where a structure was tested more than once in an assay, its records may differ in their call. Activity calls are given as the source filed them. Calls follow the shape of the dose curve; as a rule, active = well fitted curve in the direction sought with a large enough effect in the repeat runs; inconclusive = weak or mixed curves; inactive = no such curve, though single readings can be large; an effect the other way counts as inactive or inconclusive.
% is scaled to controls: 0 for no effect and ±100 for the full control effect.

Estrogen receptor (Homo sapiens), sequence (P03372 whole entry, looked up): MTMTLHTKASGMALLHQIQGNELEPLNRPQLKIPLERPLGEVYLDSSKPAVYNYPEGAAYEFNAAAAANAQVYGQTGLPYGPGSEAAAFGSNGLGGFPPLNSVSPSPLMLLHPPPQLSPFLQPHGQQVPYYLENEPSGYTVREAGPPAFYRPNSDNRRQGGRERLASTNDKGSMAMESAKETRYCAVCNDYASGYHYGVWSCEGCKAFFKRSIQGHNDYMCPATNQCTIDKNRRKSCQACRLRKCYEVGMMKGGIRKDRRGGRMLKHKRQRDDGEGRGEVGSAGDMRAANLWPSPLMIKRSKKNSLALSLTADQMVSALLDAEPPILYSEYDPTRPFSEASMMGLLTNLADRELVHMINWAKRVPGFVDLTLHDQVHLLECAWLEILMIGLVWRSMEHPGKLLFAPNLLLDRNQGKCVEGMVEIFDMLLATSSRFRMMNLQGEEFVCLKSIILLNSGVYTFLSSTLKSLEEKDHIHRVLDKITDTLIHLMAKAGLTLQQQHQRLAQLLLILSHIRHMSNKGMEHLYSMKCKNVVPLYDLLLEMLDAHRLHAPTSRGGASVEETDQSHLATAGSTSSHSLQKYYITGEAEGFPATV

For `CCN(CC)c1ccc(C(=O)c2ccccc2C(=O)O)c(O)c1`, the Potency entry in [1], in [3], in [4], in experiment [5], in [6] and in experiment [8] was “inactive” in each case. Moreover, the Potency result in [11], in experiment [12], in experiment [14], in [15] and in [17] was “inactive” each time. Besides, the result in experiment [2], in experiment [7], in experiment [9], in experiment [10], in experiment [13] and in experiment [16] was inactive.

In the case of `O=C(O)CCCC[C@@H]1SC[C@@H]2NC(=O)N[C@@H]21`, the Potency entry in [1], in [3], in experiment [4], in experiment [5], in experiment [6] and in experiment [8] was “inactive” throughout. The Potency entry in experiment [11], in [12], in experiment [14], in [15], in experiment [18] and in experiment [17] was “inactive” throughout. The molecule was called inactive in experiment [2], in experiment [7], in experiment [9], in experiment [10], in experiment [13] and in experiment [16].

For the molecule `FC(F)(F)c1ccc(Cl)c(Cl)c1`, the Potency result in experiment [1], in experiment [3], in experiment [4], in experiment [5], in experiment [6] and in experiment [8] was “inactive” in each case. For the same molecule, the Potency entry in experiment [11], in [12], in experiment [14], in [15], in experiment [18] and in experiment [19] was “inactive” throughout. For the same molecule, the Potency result in experiment [17] is “inactive”. Moreover, the outcome in [2], in [7], in experiment [9], in experiment [10], in experiment [13] and in [16] was inactive.

As for `CCCSc1ccc2nc(NC(=O)OC)[nH]c2c1`, the Potency entry in [1], in experiment [5], in experiment [6], in experiment [11], in experiment [12] and in [14] was “inactive” throughout. The Potency result in experiment [15] and in [18] was “inactive” each time. For the same molecule, the call in [2], in [9], in [10], in experiment [13] and in experiment [16] was inactive. The Potency in experiment [4] is 1.34 µM (active); in experiment [8] it was “inactive and 1.51 µM (active)”.

Regarding `CC[C@H](C)C(=O)O[C@H]1C[C@@H](C)C=C2C=C[C@H](C)[C@H](CC[C@@H]3C[C@@H](O)CC(=O)O3)[C@H]21`, the Potency in experiment [1] was 49.6 µM (active) and inactive and 16.9 µM (active); in experiment [3], 24.9 µM (active) and 10.7 µM (active); in [4] it was 7.01 µM (active) and 21.8 µM (active) and 9.52 µM (active); in experiment [8], 11.1 µM (active) and 17.3 µM (active) and 9.52 µM (active). Further, the result in experiment [2], in experiment [7], in experiment [9], in experiment [10], in experiment [13] and in [16] was inactive. In addition, the Potency entry in [5], in [6], in experiment [11], in [12], in experiment [14] and in experiment [15] was “inactive” throughout. The Potency result in experiment [18] and in experiment [17] was “inactive” each time.

For `NNc1nncc2ccccc12`, the Potency entry in [1], in experiment [3], in experiment [4], in experiment [5], in experiment [6] and in experiment [8] was “inactive” each time. Besides, the Potency result in [14], in experiment [15] and in [18] was “inactive” each time. The result in experiment [2], in [7], in experiment [9], in experiment [10], in [13] and in [16] was inactive. The activity change, negative = cytotoxicity in experiment [11] is 2.63% [at 15.8 µM] (inactive); in experiment [12], 1.02% [at 15.8 µM] (inactive).

For the molecule `CC1=C(C)S(=O)(=O)CCS1(=O)=O`, the Potency entry in [1], in experiment [3], in experiment [4], in experiment [5], in experiment [6] and in experiment [8] was “inactive” throughout. For the same molecule, the Potency entry in experiment [11], in experiment [12], in experiment [14], in experiment [15] and in [17] was “inactive” throughout. Moreover, the molecule was called inactive in experiment [2], in experiment [9], in experiment [10], in experiment [13] and in experiment [16].

In the case of `CCc1cccc(C)c1N`, the Potency entry in experiment [1], in [4], in [5], in [6], in [8] and in [11] was “inactive” in each case. The Potency entry in experiment [12], in experiment [14], in experiment [15], in [18], in experiment [19] and in experiment [17] was “inactive” each time. Besides, the outcome in experiment [2], in [9], in [10] and in [13] was inactive.

As to `CCCCCC1=CCCC1=O`, the Potency entry in experiment [1], in [3], in experiment [4], in [5], in experiment [6] and in experiment [8] was “inactive” each time. Besides, the Potency entry in experiment [11], in [12], in experiment [14], in [15], in [18] and in [17] was “inactive” in each case. The call in [2], in experiment [7], in [9], in [10] and in [13] was inactive.

In the case of `O=C(O)CCCCCCCCCCC(=O)O`, the Potency entry in experiment [1], in experiment [3], in experiment [4], in experiment [5], in experiment [6] and in [8] was “inactive” in each case. Moreover, the Potency result in experiment [11], in experiment [12], in experiment [14], in [15], in experiment [18] and in experiment [17] was “inactive” throughout. Moreover, the result in experiment [2], in experiment [7], in [9], in [10] and in experiment [13] was inactive.

As for `COc1ccc(Nc2ccccc2)c(C)c1`, the Potency result in experiment [1], in [3], in experiment [4], in experiment [5], in experiment [6] and in experiment [8] was “inactive” each time. The Potency entry in [11], in experiment [12], in [14], in experiment [15] and in experiment [17] was “inactive” each time. The molecule was called inactive in experiment [2], in [7], in experiment [9], in experiment [10] and in experiment [13].

Regarding `CCCCCCCCCCCCCCO`, the Potency result in [1], in [3], in experiment [4], in experiment [5], in experiment [6] and in experiment [8] was “inactive” in each case. Further, the Potency entry in [11], in experiment [12], in experiment [14], in experiment [15], in experiment [18] and in experiment [17] was “inactive” each time. Besides, the outcome in [2], in experiment [9], in [10] and in experiment [13] was inactive.

Take `Cc1ccc(S(N)(=O)=O)cc1`: the Potency entry in [1], in experiment [4], in experiment [5], in experiment [6], in [8] and in experiment [11] was “inactive” in each case. In addition, the Potency entry in experiment [12], in experiment [14], in experiment [15] and in [18] was “inactive” throughout. Moreover, the result in experiment [2], in experiment [7], in experiment [9], in experiment [10] and in [13] was inactive.

On to `O=C(OCCOCCOC(=O)c1ccccc1)c1ccccc1`, for which the Potency result in [1], in experiment [4], in experiment [5], in [6], in [8] and in experiment [14] was “inactive” in each case. Further, the Potency result in experiment [15], in experiment [18] and in experiment [17] was “inactive” in each case. In addition, the molecule was called inactive in experiment [2], in experiment [7], in experiment [9], in [10], in experiment [13] and in experiment [16].

These data come from PubChem BioAssay (Tox21).
